D2 ag-1 = human D2 receptor agonism in beta-arrestin assay. DiscoveRx PathHunter D2 beta-arrestin, luminescence, 90 min; 100% = 57 uM dopamine signal. P14416. activation, % (no concentration beside the values). 0.084% of 360,000 active. AID 624465; in the data active = activation above about 40%; inconclusive = between about 15% and that limit
Target sequence (P14416 whole entry, looked up): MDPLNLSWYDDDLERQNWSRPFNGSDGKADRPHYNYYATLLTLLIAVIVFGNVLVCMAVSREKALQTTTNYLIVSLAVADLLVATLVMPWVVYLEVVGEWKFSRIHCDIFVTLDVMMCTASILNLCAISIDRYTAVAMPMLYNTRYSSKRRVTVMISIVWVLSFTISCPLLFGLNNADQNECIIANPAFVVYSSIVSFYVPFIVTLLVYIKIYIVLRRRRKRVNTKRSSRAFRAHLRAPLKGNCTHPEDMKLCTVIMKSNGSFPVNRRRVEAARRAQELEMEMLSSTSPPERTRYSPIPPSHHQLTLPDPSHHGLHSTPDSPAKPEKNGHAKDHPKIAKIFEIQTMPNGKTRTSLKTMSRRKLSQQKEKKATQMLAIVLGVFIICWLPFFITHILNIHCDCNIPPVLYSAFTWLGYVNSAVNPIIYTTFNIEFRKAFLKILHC
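Agonist mode: compounds alone added to overnight-plated D2 PathHunter cells for 90 min at 37 C, with 57 uM final dopamine (EC100) defining full response. Beta-arrestin recruitment detected by chemiluminescent reagent, read after 1 h at ambient temperature.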
D2 PAM-1 = human D2 receptor positive allosteric modulation | P14416 | DiscoveRx D2 beta-arrestin cells, luminescence, 90 min; 100% = 57 uM dopamine signal | potentiation, % (no concentration beside the values) | 0.23% of 360,000 active; in the data active = potentiation above about 50%; inconclusive = mostly about 30% to 49%
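D2 cells co-treated with compound plus 50 nM dopamine (EC20) for 90 min at 37 deg C to detect potentiation. Beta-arrestin recruitment was read as enzyme-fragment luminescence after 1 h at ambient temperature. Full response was set by 57 uM dopamine.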
D2 PAM-2 = positively modulates the human D2 dopamine receptor allosterically; P14416; 0.34% of 340,000 active; AID 485347; potentiation, % at 10 µM; HEK293 T-REx D2, calcium flux, EC20 dopamine potentiation;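 active = potentiation over 3 SD above the plate norm, cut at about 30% in these data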; also: 0% is about no effect
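Using a no-wash calcium dye in inducible, force-coupled HEK293 Trex cells expressing D2, we tracked fluorescence each second for 180 s after compound, then for 180 s after EC20 dopamine to detect augmented signalling.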
D2 antag = antagonizes the human D2 dopamine receptor; AID 485344; HEK293 TREx D2 cells, calcium flux, dopamine EC80; inhibition, % at 10 µM; 2% of 340,000 active; in the data active = inhibition above about 30%; inactive = below that, where a call was filed; also: 0% is about no effect
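Read-out: kinetic calcium fluorescence (1 cycle/s) in inducible HEK293 T-REx D2 cells after an EC80 dopamine addition that followed 180 s compound preincubation. Loss of the dopamine response indicates antagonism.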
D2 ag-2 = activates the human D2 dopamine receptor | P14416 | HEK293 T-REx D2 cells, calcium flux agonist mode | activation, % at 2 µM | 0.53% of 340,000 active;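 active = activation over 3 SD above normal in the single-dose calcium agonist read, cut at about 30% in these data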; also: 0% is about no effect
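Agonism scored from kinetic calcium signal (1 read/sec, 180 s) following compound pin transfer, after a 10 s baseline. Cells: HEK293 Trex line expressing inducible D2 receptor coupled to calcium, dye-loaded after overnight culture at 30 C.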
* = called active by the depositor; ? = inconclusive; nt = no result shown. The list is not random: actives were taken first. Their share in the collection is about 2.4%.

SMILES	D2 ag-1	D2 PAM-1	D2 PAM-2	D2 antag	D2 ag-2
Cc1ccc(NC(=O)c2cc(S(=O)(=O)N3CCCC(C)C3)cn2C)c(Br)c1 (stereo not given)	nt	nt	-3.4	nt	0.0
CCC(=O)N1CCCc2cc(S(=O)(=O)N3CCN(c4ncccn4)CC3)ccc21	10.0	-5.4	3.8	31.3*	0.4
Cc1ccc(CN2CCN(/N=C/c3cccn3C)CC2)c(C)c1	-1.7	-20.4	-4.7	51.4*	-0.1
CC(NS(=O)(=O)c1ccc(OCC(=O)N2CCOCC2)c(Cl)c1)c1ccccc1 (stereo not given)	-1.5	-4.3	-2.5	3.1	0.1
O=C(COC(=O)c1ccncc1)Nc1cc(S(=O)(=O)N2CCOCC2)ccc1Cl	0.1	-2.4	nt	nt	nt
CC(=O)N1CCc2cc(CNS(=O)(=O)c3ccc(C(C)(C)C)cc3)ccc21	nt	nt	3.8	nt	0.5
CCOC(=O)c1cc(NC(=O)c2ccc(C)cc2)c(=O)n2c1oc1ccc(Cl)cc12	nt	nt	-2.1	nt	-0.6
CCOC(=O)c1[nH]c2ccc(F)cc2c1NC(=O)CCN1CCOCC1	-4.7	-9.1	1.4	1.7	2.0
CCOc1ccc(NC(=O)CSc2nnc(C3CC3)n2C2CC2)cc1	-6.6	1.8	3.8	42.8*	0.1
Cc1cc(C(=O)OCC(=O)NCCc2ccc(S(N)(=O)=O)cc2)c2ccccc2n1	-1.6	-4.1	0.2	37.6*	0.3
CCCCCCCCC(=O)N/N=C(\C)c1ccc(O)cc1O	-1.1	-22.7	-28.5	49.0*	-0.6
Cc1cc(=O)[nH]c(N/N=C/c2ccc(-c3ccc(F)cc3)o2)n1	-3.8	-5.8	-8.6	48.3*	-0.6
CCc1cccc(CC)c1NC(=O)c1ccccc1	-3.5	-3.3	5.2	20.7	-1.1
CCOc1ncccc1C(=O)Nc1nnc(C)s1	-5.6	-7.3	10.8	-0.9	-0.9
COc1cccc(OCC(O)CN2CCN(c3ccc(Cl)cc3)CC2)c1 (stereo not given)	-3.8	-26.2	-17.2	-42.1	7.5
COc1cc(OC)cc(C(=O)Nc2cc(-c3nc4cccnc4s3)ccc2C)c1	nt	nt	-11.3	nt	0.1
O=c1c(Cl)nc2cc(Cl)ccc2n1CCNc1ncc(C(F)(F)F)cc1Cl	-2.4	18.0	46.6*	0.8	0.1
CC(C)Cc1cc(CN2CCC(CO)(Cc3ccccc3)CC2)[nH]n1	-0.4	-18.2	-22.7	47.4*	-1.4
O=C(CCCn1c(=O)c2cccn2c2cccnc21)Nc1ccccc1C(F)(F)F	nt	nt	4.7	nt	-0.3
O=C(COC(=O)c1ccc(O)cc1)Nc1cc(C(F)(F)F)ccc1Cl	6.4	-4.2	-2.8	-0.2	2.7
Cc1ccc(OCCSc2ncccn2)c(C)c1	-1.5	-16.1	10.0	36.7*	-1.5
O=c1[nH]c(CN2CCN(Cc3ccccc3)CC2)nc2scc(-c3ccccc3)c12	-1.6	-5.6	-23.8	68.8*	0.3
Cc1ccc([N+](=O)[O-])c(OCCN2CCC(Cc3ccccc3)CC2)c1	-2.9	-15.9	-32.1	68.3*	0.8
CCCc1ccc(OCc2ccc(C(=O)N3CCSCC3)o2)cc1	8.3	-6.2	5.7	38.6*	-1.5
Cn1c(CCN2CCCCC2)nc2cc(NS(=O)(=O)c3ccccc3)ccc21	-4.1	-12.5	-15.6	37.9*	-1.0
SMILES	D2 ag-1	D2 PAM-1	D2 PAM-2	D2 antag	D2 ag-2
O=C(CC1COc2ccccc2O1)NCCc1ccccc1 (stereo not given)	-1.5	-1.9	-1.5	-2.1	1.3
CCOC(=O)C1CCN(C(=O)Cn2ncc3c4ccccc4n(Cc4ccccc4)c3c2=O)CC1	nt	nt	nt	nt	0.2
O=C(NC1CC2CCCC(C1)N2Cc1cccs1)c1ccc([N+](=O)[O-])cc1 (stereo not given)	nt	nt	-21.2	57.2*	0.8
COc1ccccc1OCCCCN1CCN(C(c2ccccc2)c2ccccc2)CC1	-3.5	-14.0	-19.4	61.0*	24.6
c1ccc(CC2CCN(Cc3ccccn3)CC2)cc1	-4.0	-20.4	-13.8	30.2*	0.3
O=C(CN1C=NS(=O)(=O)c2ccc(C(F)(F)F)cc21)Nc1cccc(C(F)(F)F)c1	nt	nt	-16.9	nt	-0.5
CCCCN(C(=O)c1ccccc1Br)C(c1ccc(OC)cc1)c1nc2ccccc2[nH]1 (stereo not given)	-4.2	-5.7	nt	nt	nt
O=[N+]([O-])c1ccc(CNc2ccc(Cl)cc2)s1	11.1	?	4.4	95.9*	-1.9
Nc1nonc1OCCOCCOCCOc1nonc1N	-3.4	-0.7	11.4	-16.9	-0.4
Cc1c(-n2cc(C(=O)c3cc(F)ccc3O)cc(C#N)c2=O)c(=O)n(-c2ccccc2)n1C	-3.5	0.9	nt	8.1	1.1
Cc1ccc(C)c(S(=O)(=O)N2CCN(C(=O)CCNS(=O)(=O)c3ccc(C)c(C)c3)CC2)c1	2.4	9.4	32.4*	-15.9	-0.3
C[C@H](CCC(=O)O)[C@H]1CC[C@H]2[C@@H]3CC[C@@H]4C[C@H](O)CC[C@]4(C)[C@H]3CC[C@]12C	-3.2	-4.6	0.4	-7.9	0.2
CCCCNCC1CCCO1 (stereo not given)	-2.6	-6.5	-20.6	69.6*	0.4
Cc1ncc([N+](=O)[O-])n1Cc1cccc2ccccc12	-1.3	-4.3	8.1	9.2	-2.3
Cc1ccc(OCC(=O)Nc2ccc3c(c2)nc(CCN2CCN(c4ccccn4)CC2)n3C)cc1	1.8	-24.7	nt	nt	nt
CCOc1ccc(NC(=O)Cn2c(=O)cc(C)c3c(C)nn(-c4cccc(Cl)c4C)c32)cc1	nt	nt	5.1	nt	-0.3
CCNc1nc(OC)nc(Oc2ccc(=O)n(-c3ccccc3)n2)n1	-1.3	-7.4	38.2*	-6.4	1.2
Cc1ccc(S(=O)(=O)Nc2cc(=O)[nH]c3c2CCC3)cc1	-5.1	-3.8	-21.0	37.0*	-2.6
CCN(CC)CCCNC(=O)C(C)Sc1nc(-c2ccccc2)cc(C(F)(F)F)n1 (stereo not given)	-2.7	-10.5	-8.3	31.2*	-0.2
COc1ccc(C(CNC(=O)c2cc3ccccc3o2)N2CCCC2)cc1 (stereo not given)	-0.7	-4.9	-28.9	79.4*	0.7
O=C(CN1CCc2ccccc2C1)Nc1ccccc1N1CCCCCC1	-1.4	-22.0	3.3	-39.8	-0.6
Cc1cc(C)cc(NC(=O)C/C(N)=N/O)c1	3.3	9.1	-9.8	71.5*	0.2
O=C(COC(=O)/C=C/c1ccco1)NCc1ccccc1Cl	-2.5	0.1	9.5	32.6*	0.1
CCOC(=O)C1CCCN(C(=O)c2cc3c(=O)n4ccccc4nc3s2)C1 (stereo not given)	-5.5	-30.2	44.2*	1.8	1.2
COc1ccccc1C(=O)COC(=O)CCN=C1NS(=O)(=O)c2ccccc21	2.0	-16.2	-3.0	-13.9	0.0

Assay outcomes as filed in PubChem.
